Compound activity from PubChem BioAssay.
FLuc modulator = counter-screen for miR-21 project: firefly luciferase inhibitors or activators. Potency, µM (doses to about 57.5 µM), for the others: at the highest dose activity change, negative = inhibition, most hits filed as inhibitors. 360,000 tested, 6.9% active. P08659. purified FLuc, Km substrates, luminescence inhibition. AID 588342;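 note: plate controls were vehicle for no effect and reference inhibitor for full effect; nearly all actives have a fitted effect of over 55% in size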
Target sequence (P08659 whole entry, looked up): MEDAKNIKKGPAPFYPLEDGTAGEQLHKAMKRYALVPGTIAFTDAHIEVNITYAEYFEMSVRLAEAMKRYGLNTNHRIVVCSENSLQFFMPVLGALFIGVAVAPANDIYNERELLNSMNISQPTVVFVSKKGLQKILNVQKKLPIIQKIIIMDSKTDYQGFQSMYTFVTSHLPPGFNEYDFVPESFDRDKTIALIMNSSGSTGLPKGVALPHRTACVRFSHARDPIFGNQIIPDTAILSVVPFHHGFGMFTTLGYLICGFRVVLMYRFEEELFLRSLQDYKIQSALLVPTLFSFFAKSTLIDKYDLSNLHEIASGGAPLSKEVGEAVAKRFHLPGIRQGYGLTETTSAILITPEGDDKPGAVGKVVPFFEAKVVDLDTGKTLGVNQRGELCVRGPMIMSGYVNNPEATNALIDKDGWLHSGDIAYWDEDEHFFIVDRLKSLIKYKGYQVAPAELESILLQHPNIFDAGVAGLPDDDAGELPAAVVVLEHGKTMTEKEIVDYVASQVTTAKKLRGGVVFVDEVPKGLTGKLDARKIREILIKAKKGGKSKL
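Biochemical qHTS of compounds, final roughly 60 µM downward over six points, against 10 nM purified firefly luciferase using Km concentrations of substrates (10 uM D-luciferin, 10 uM ATP) in Tris acetate pH 7.5 buffer; luminescence output.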
ELG1 genotox = genotoxicity induction in ELG1-luciferase HEK293T cells; Potency, µM (series often up to 46 µM), inactives show top-dose activity change, positive = activation, usual class: activators; HEK293T ELG1-luciferase reporter, luminescence, 16 h; 330,000 tested, 1.3% active; note: % of control where 0% means no effect; nearly all actives have a fitted effect of over 60% in size
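HEK293T cells expressing luciferase-tagged ELG1 were treated with compound or DMSO for 16 hr at 37°C. Luciferase activity was then read after 30 min with ONE-Glo at room temperature; rising signal flags genetic stress.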
NPC1 promoter act = activates the NPC1 promoter; 320,000 tested, 2.4% active; Potency, µM (top dose mostly 9.22 µM), for inactives: at the highest dose activation, most hits filed as activators; Huh7 NPC1 promoter luciferase reporter, 24 h; AID 485313; note: % of control where 0% means no effect; nearly all actives have a fitted effect of over 60% in size
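Luminescence from an NPC1 promoter-driven luciferase reporter in stably transfected Huh7 cells was measured after 24 h compound treatment at 37 °C, followed by 10 min ambient incubation with luciferase detection reagent.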
SMN2 splice enh = SMN2 splice variant enhancement | HEK293 SMN2-luciferase splicing reporter, luminescence, 30-36 h | Potency, µM (top dose mostly 46.1 µM), for the others: at the top dose activity change, positive = activation, most hits filed as activators | 210,000 tested, 2.8% active; note: % of control where 0% means no effect; nearly all actives have a fitted effect of over 55% in size
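HEK293 cells carry an SMN2 […]–luciferase reporter in which exon 7 inclusion puts luciferase in frame. Cells were plated 10-12 h before compound addition, then incubated 30-36 h at 37C. ONE-Glo luminescence was read; sodium butyrate at 4.5 mM final served as control.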
Luc counter = counter-screen: inhibitors of Kinase-Glo firefly luciferase | AID 1379 | 200,000 tested, 0.28% active | Kinase-Glo luciferase, ATP luminescence, 8 min | Q27757 | Potency, µM (top dose mostly 38.3 µM), for the others: at the highest dose activity change, negative = inhibition, hits mostly inhibitors; note: % is set by controls: 0 for no effect and ±100 for the full control effect; nearly all actives have a fitted effect of over 60% in size
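Substrate mix (final 50 mM imidazole pH 7.2, 50 mM KCl, 7 mM MgCl2, 10 uM ATP, 0.01% Tween 20, 0.05% BSA) plus pin-tool compound, then Kinase-Glo detection mix; 8 min ambient, luminescence read.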
Rab9 promoter act = Rab9 promoter activation; Huh7 Rab9 promoter-luciferase reporter, luminescence, 24 h; Potency, µM (series often up to 9.22 µM), without a hit: top-dose activation, negative = inhibition, usual class: activators; 320,000 tested, 2.8% active; note: % of control where 0% means no effect; nearly all actives have a fitted effect of over 60% in size
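Promoter activation is measured as luciferase luminescence in Huh7 cells stably transfected with a Rab9 promoter–luciferase construct, following 24 h compound exposure at 37 °C and 10 min reagent incubation at ambient temperature.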
Starred values were filed as active, the others as inactive; ? = inconclusive; / = no result shown; [ ] = another dose, or the depositor's remark. Sampled rows, rich in hits. Any-hit rate of the full collection: about 7.4%. Calls come from the whole dose curve; as a rule, active = well fitted curve in the direction sought with a large enough effect; inconclusive = small, poorly fitted or top-dose-only effect, or another doubt; inactive = no such curve, though single readings can be large; an effect the other way counts as inactive or inconclusive. Potency is the fitted concentration of half-maximal effect.

SMILES	FLuc modulator	ELG1 genotox	NPC1 promoter act	SMN2 splice enh	Luc counter	Rab9 promoter act
COc1ccc(-c2cn3nc(C)c(C)nc3n2)cc1OC	?	5%	?	/	/	2.8µM*
CCN1CCN(C(=O)CCc2ccc(S(=O)(=O)NCCc3ccccc3)cc2)CC1	-1%	1%	0%	-6%	1%	-1%
Cc1ccc(C(=O)Nc2ccc3oc(-c4cccnc4)nc3c2)c(Cl)c1	?	/	/	-5%	/	/
O=C(Nc1ccc(-c2nc3cccnc3s2)cc1)c1cccnc1Cl	1.7µM*	0.82µM*	0.32µM*	/	/	0.79µM*
CC(=O)c1cccc(Nc2nc(-c3ccccc3)cs2)c1	3.4µM*	?	3.2µM*	11µM*	5%	1.3µM*
Cc1ccc2nc(CCCc3nc4ccc(C)cc4[nH]3)[nH]c2c1	?	-7%	1%	/	/	0%
O=C(CSc1nnc(NC(=O)c2ccccc2F)s1)NCc1ccco1	8.5µM*	16µM*	3.5µM*	/	/	4µM*
CCOc1ccc(C(=O)NCC(=O)OCC(=O)Nc2ccccc2OC)cc1	24µM*	2%	0%	-2%	-3%	-3%
O=C(NCCCc1ccccc1)c1ccc(F)cc1	24µM*	?	?	/	/	1.8µM*
COc1ccccc1N1CCN(Cc2cc(=O)c(OCC(=O)NC3CCCC3)co2)CC1	2%	0%	-2%	/	/	-1%
Cc1cccc(C)c1NC(=O)C1=C(O)c2ccccc2N(C)S1(=O)=O	-1%	-4%	-3%	3%	3%	-3%
Cc1cc(C)c(S(=O)(=O)Nc2ccccc2C(=O)O)cc1C	/	/	/	/	2%	/
COc1ccc2[nH]c3c(N4CC(C)OC(C)C4)ncnc3c2c1 (configuration not stated)	-16%	-2%	-3%	-6%	3%	-7%
O[C@]1(c2ccccc2)c2ccccc2NC2=NCCN21	/	/	/	-19%[9.22 µM]	-8%[7.66 µM]	/
COc1ccccc1C1Nc2c(sc3nc(C)cc(C)c23)C(=O)N1c1ccccc1 (configuration not stated)	?	/	/	13µM*	/	/
COc1ccccc1NC(=O)C(=O)Nc1ccc2c(c1)N(C(=O)C1CC1)CCC2	-6%	21%	29%	/	/	26%
Cc1cccc(NC(=O)C(C)SCc2nc3sc4c(c3c(=O)[nH]2)CCCC4)n1 (configuration not stated)	1%	-3%	-8%	/	/	-7%
O=C(Nc1ccccc1C(=O)O)c1cccc(NC(=O)c2ccc(Br)o2)c1	19µM*	1%	-2%	4%	3%	2%
O=C(CCN1C(=O)c2ccccc2C1=O)Nc1nc2ccccc2s1	19µM*	16%	8%	15%	0%	1%
COc1cc(N=Nc2ccc3ccccc3c2)ccc1O	5.4µM*	12µM*	3.2µM*	/	/	?
O=C(Nc1cccnc1Cl)c1cc(-c2ccco2)on1	5.4µM*	16µM*	5%	-8%	-5%	?
O=C(Nc1ccc(-c2cn3ccccc3n2)cc1)c1cc(Br)ccc1O	/	/	/	2%[9.22 µM]	-2%[7.66 µM]	/
COc1ccc(/C(N)=N/OC(=O)CSc2ccccc2)cc1	4.8µM*	?	?	27%	-7%	3.2µM*
COc1cccc(OCC(=O)Nc2nnc3n2CCS3)c1	4%	/	/	/	/	/
O=C(Cc1ccc(Cl)cc1)Nc1ccc(SC(F)F)cc1	?	4%	20%	15%	1%	22%
CCN(CC)S(=O)(=O)c1ccc(N2CCOCC2)c(NC(=O)C2CC2)c1	-1%	2%	-9%	/	/	-1%
Cc1cc(C)cc(OC(=O)CCN2C(=O)c3ccccc3C2=O)c1	0%	1%	-2%	-2%	1%	1%
